# Assay results taken from PubChem BioAssay (Tox21).
# Records with an inconclusive call do not appear. Calls of active or inactive are those of the source. The call rests on the fitted dose curve; in most records, active means well fitted activation curve with a large enough effect in the signal ratio in the repeat runs (not every such curve was filed as active); inconclusive means weak or mixed curves, or effect the other way; inactive means no such curve, though single readings can be large or run the other way; the % refers to the signal ratio.
# Experiment: qHTS assay for small molecule agonists of the antioxidant response element (ARE) signaling pathway (AID 743202)
# Conditions: HepG2 ARE-bla reporter, beta-lactamase FRET, 16 h; series mostly up to 73.3 µM; activation: at the top concentration
# Method in brief: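 Quantitative high-throughput format in HepG2 cells bearing an integrated ARE-beta-lactamase reporter. Compound exposure lasted 16 h at 37 C, and fluorescence was read 2 h after adding LiveBLAzer B/G substrate at room temperature.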
# On the % scale 0 is the no-effect control and ±100 the full control effect.
row,SMILES,activation
1,COc1ccc(CCN(C)CCCC(C#N)(c2cc(OC)c(OC)c(OC)c2)C(C)C)cc1OC (stereo not given),4.11% (inactive)
2,NS(=O)(=O)c1cc(C(=O)O)cc(N2CCCC2)c1Oc1ccccc1,-0.304% (inactive)
3,NC(=O)c1cn(Cc2c(F)cccc2F)nn1,0.525% (inactive)
4,O=C(O)CCCl,9.38% [at 94.8 µM] (inactive)
5,NC(CSCC(=O)O)C(=O)O (stereo not given),-0.463% (inactive)
6,CC(=O)c1ccccc1O,1.59% (inactive)
7,COC(=O)CCSCCC(=O)OC,18.2% (inactive)
8,Cc1[nH]c(=O)c(C#N)cc1-c1ccc2nccn2c1,-2.12% (inactive)
9,C=CCOCC(CC)(CO)COCC=C,-0.743% (inactive)
10,Cc1ccc(=O)n(-c2ccccc2)c1,0.432% (inactive)
11,COC(=O)NN,-9.11% [at 94.8 µM] (inactive)
12,CC(C)(O)C#CC(C)(C)O,-4.99% [at 94.8 µM] (inactive)
13,CC1=CC(C)C(C=O)CC1 (stereo not given),-4.52% (inactive)
14,N[C@H](C(=O)O)c1ccc(O)cc1,7.02% [at 34.3 µM] (inactive)
15,CO/N=C(/C(=O)N[C@@H]1C(=O)N2C(C(=O)OCOC(=O)C(C)(C)C)=C(C)CS[C@H]12)c1csc(N)n1,-0.9% (inactive)
16,CCO/C([O-])=N/c1c[n+](N2CCOCC2)no1,2.77% (inactive)
17,CC(C)NCC(O)c1ccc(NS(C)(=O)=O)cc1 (stereo not given),-4.08% [at 94.8 µM] (inactive)
18,COC(=O)C1=C(C)NC(C)=C(C(=O)OC)C1c1ccccc1[N+](=O)[O-],5.51% (inactive)
19,CCCCOCCOCCOCc1cc2c(cc1CCC)OCO2,-0.62% (inactive)
20,CC(C)(CC(=O)O)C(=O)O,15.1% (inactive)
